The record followed here is PubChem BioAssay (NCI).

This is part of a sample that, as a whole, favours compounds with a hit. Of some 79,000 tested, about 15% had one in any assay. The source made the active and inactive calls. No stated cut-off is given here; in the data, active means growth inhibition above about 70%; inactive means the rest. Where a SMILES comes first, the peptide text is derived from it. The star is where a group is joined. Cbz = O=C(OCc1ccccc1)*

This assay can be described thus: NCI Yeast Anticancer Drug Screen. Data for the rad50 strain (AID 155).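 Further: 0% = growth of vehicle-only cultures of the same strain.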 Conditions: S. cerevisiae rad50 strain growth inhibition; at 50.0 µM; active compounds read high. On the procedure:
Growth inhibition of yeast strains with defined genetic alterations is measured as a screen for potential anti-cancer activity. Selected strains with alterations in DNA damage repair or cell cycle control were exposed to compounds and growth inhibition was measured relative to vehicle treated controls. The strain used in this assay is rad50
As to `NC1=CN(Cc2ccccc2)C2=N/C(=C\c3ccccc3)C(=O)N12`, the growth inhibition is -13.3% (inactive).

As to `CCN(CC)CCC(C)C(Cc1cccs1)OC(C)=O` (stereo not given), the growth inhibition is 4.1% (inactive). As to `N#CCCn1ncc(C#N)c1N`, the growth inhibition is 3.4% (inactive). Next, `O=C(OC1CCCC1)C1(O)CCCCC1`: 18.2% (inactive); `O=C1CCSSCCC(=O)Nc2ccccc2N1`: -36.4% (inactive). As for `CCOc1ncnc2ccc(Cl)c(I)c12`, the figure is 12.2% (inactive); as for `O=C(OCC1CCCO1)c1ccc(Cl)cc1` (stereo not given), 13.7% (inactive). As for `COC1OC(CCl)C(Cl)C(Cl)C1O` (stereo not given), the figure is 17.7% (inactive); as for `COC(=O)C(CC(C)C)NC(=O)C(CCCN=C(N)N)NC(=O)OCc1ccccc1` (stereo not drawn) (Cbz-Arg-Leu-OMe; configuration not given here), -27.7% (inactive); as for `CC(C)(c1ccsc1)c1sccc1C(=O)O`, -4.7% (inactive). `C=C(C)CN(Cc1ccccc1)C1CCCCCCC1`: the growth inhibition was -7.55% (inactive). As for `O=C(Nc1ccc(Cl)c(Cl)c1)OCCN1CCOCC1`, the figure is 82.3% (active); as for `CCC1(O)C(=O)Nc2ccccc2C1=O` (stereo not given), -3% (inactive); as for `CC(=O)OCC(=O)C1(O)CCC2C3CCC4=CC(=O)CCC4(C)C3(SC#N)CC(=O)C21C` (stereo not given), -8% (inactive). As for `CC(=O)Nc1ccc(S(=O)(=O)/C(=C/c2ccc(-c3ccc(Br)cc3)o2)c2ccc([N+](=O)[O-])o2)cc1`, the figure is 30% (inactive); as for `CC(C)(C)CC(C(=O)O)[Si](C)(C)C` (stereo not given), -4.55% (inactive); as for `CC(=O)C(c1ccccc1)N(CCO)Cc1ccccc1` (stereo not given), 8.15% (inactive). As for `CC(C)N1CCN(c2ccncc2S(=O)(=O)N2CCCCC2)CC1`, the figure is -14.1% (inactive); as for `COC12COC(=O)C1C(c1ccc3c(c1)OCO3)c1cc3c(cc1O2)OCO3` (stereo not given), 21.8% (inactive).

Regarding `C1CCC(C(CCCCC(C2CCCCC2)C2CCCCC2)C2CCCCC2)CC1`, the growth inhibition is 46.5% (inactive). As for `CCC(CO)Nc1nncc2ccccc12` (stereo not given), the figure is 2.4% (inactive). Next, `CC1(CCN2CCCC2)NC(=O)NC1=O` (stereo not given): 15.9% (inactive); `C=CC12CCCCC1C(NC)Cc1ccc(OC)c(O)c12` (stereo not given): 4.25% (inactive); `O=C1c2cccc3c(Br)ccc(c23)C(=O)N1CCCN1CCOCC1`: 63.5% (inactive).

For `CN(c1ccccc1)c1nc(=[N+](C)C)ss1`, the growth inhibition is 35.4% (inactive). As for `Oc1[nH]c2ccccc2c1N=Nc1nc(-c2ccccc2)cs1`, the figure is -40.6% (inactive). As for `COc1cc(C(=O)C/C(CCC(=O)Nc2ccc(Cl)cc2Cl)=N/Nc2nnc(C)n2N)ccc1O`, the figure is -19.6% (inactive); as for `CCOC(=O)C1CSC(N)=N1` (stereo not given), 4.45% (inactive). As for `CSc1nc(Cl)nc2[nH]ncc12`, the figure is 11.3% (inactive). In the case of `O=C1CCC(=O)N2CCCCN12`, the growth inhibition was -4.7% (inactive). As for `CC(NC(=O)CNP(=O)(c1ccccc1)c1ccccc1)C(=O)NC(Cc1ccccc1)C(=O)OCc1ccccc1` (stereo not given), the figure is 9.8% (inactive); as for `CC(CN(C)C)N(C)C` (stereo not given), -14.7% (inactive); as for `CC(C)NCCC(O)c1cc2ccccc2o1` (stereo not given), -12.8% (inactive).

Consider `COC(=O)C1C2C=CC(C2)N1[C@@H](C)c1ccccc1` (stereo not given in full), for which the growth inhibition is 8.55% (inactive).

As to `CSCc1cc(C)ccc1NC(C)=O`, the growth inhibition was 0.5% (inactive).

Take `CC1=Nc2c(ccc3c2C(=O)c2ccccc2C3=O)NC(c2ccncc2)C1` (stereo not given): the growth inhibition is 31.1% (inactive). As to `C=CC1ON(C)CCc2cc(OC)c(OC)cc21` (stereo not given), the growth inhibition was -4.9% (inactive).

Take `CCS(=O)(=O)N(CC(=O)O)Cc1ccccc1`: the growth inhibition is -4.95% (inactive). Next, `O=S1(=O)OCCOS(=O)(=O)C1(I)I`: 11.7% (inactive); `CC(C)(C)OC(=O)N/N=C(/N)Cc1ccccc1`: -36.2% (inactive).
